According to the supplement of paper PMC5499739:
Whole data set: some 16,000 sequences, median “Z-score” near -0.37, cut for the highest 2% near 3.1. The sample holds the highest values, similar sequences and a random draw of the others, so the mix is not that of the screen.

What follows are sequences tested on RBM10 RRM1-ZnF-RRM2 (GST-tagged construct) (assay: RNAcompete 7-mer binding Z-score; higher = stronger binding preference).
In short: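 GST-tagged RBM10 constructs (20 pmol) and a designed pool of 241 399 RNAs up to 41 nt (1.5 nmol) were allowed to bind for 30 min at 4°C in 1 ml Hepes pH 7.8 buffer with glutathione Sepharose beads. After four 2-min washes at 4°C, bound RNA was identified by microarray hybridisation. Enrichment was scored per heptamer motif as a one-sided Z-score across the probes containing it.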

| Sequence | RNAcompete 7-mer binding Z-score |
| --- | --- |
| UGACACA | -0.315 |
| GUAAAGG | 3.36 |
| GUGGGGU | 4.45 |
| GGGGGAU | 2.89 |
| UGGAGGA | 2.95 |
| AGGCGUA | 0.716 |
| CUGGAGG | 1.11 |
| CGUAUGU | -0.337 |
| GCGGGGA | 3.23 |
| CAGGGAU | 2.41 |
| CAUCCCA | -0.486 |
| ACGUAAU | -0.417 |
| GAGCGGG | 3.33 |
| GGCAUGA | 0.876 |
| GCGUGUG | 0.618 |
| GUCCGCA | -0.672 |
| GUUGGGG | 3.69 |
| UGAGGGG | 3.5 |
| GUACCCC | -0.242 |
| GCGGAGG | 3.25 |
| CUUUUGA | -0.755 |
| CGCGGGA | 1.16 |
| UUGGGGG | 3.03 |
| UGGGUUA | 2.83 |
| GCGGGGC | 2.5 |

| Sequence | RNAcompete 7-mer binding Z-score |
| --- | --- |
| AUGGGGA | 4.23 |
| UCAGGGA | 2.05 |
| GCGACGC | -0.253 |
| UAUAGGG | 2.76 |
| UACUCUC | -0.734 |
| GGAGGCU | 1.29 |
| GAUAGGG | 4.38 |
| CGCGAAC | -0.435 |
| AAGGAUA | 2.92 |
| UCCUGUA | -0.795 |
| GAGCGAC | 0.177 |
| GGGAGUA | 2.34 |
| GGCCGCC | -0.683 |
| CGGAGCA | 1.02 |
| GGGGUUU | 2.36 |
| GGCUCAA | -0.122 |
| UAGGAGC | 1.74 |
| AGUAUUG | 0.024 |
| UAAGGAA | 1.66 |
| UAGGGGG | 3.4 |
| GCAGGGC | 1.51 |
| GGGGUGG | 4.09 |
| GAAAAUG | 1.46 |
| CCGGGGA | 1.12 |
| AACCACA | -0.275 |

| Sequence | RNAcompete 7-mer binding Z-score |
| --- | --- |
| CACAAUU | -0.577 |
| ACAAGGG | 3.52 |
| CGAAGGG | 2.68 |
| GAUCGCG | -0.0925 |
| GUUAGGG | 3.65 |
| AAGGACA | 3.12 |
| GCGGGUA | 2.5 |
| UAGAAGG | 3.2 |
| CGAGGAU | 1.1 |
| UGUGACC | -0.176 |
| GAUAUGG | 3.32 |
| CCACGCA | -0.664 |
| ACUAACG | -0.409 |
| AGGCCUG | -0.632 |
| AUAAGGA | 2.16 |
| AGGAGGA | 2.22 |
| GGGGUUA | 3.07 |
| UAGACGC | -0.333 |
| AGGAAGA | 1.64 |
| GGAUGGA | 3.36 |
| GUAGGAG | 3.78 |
| UCACAAU | -0.511 |
| UGGAGUG | 2.72 |
| UUCGGGA | 0.734 |
| AGUUCCU | -0.77 |

| Sequence | RNAcompete 7-mer binding Z-score |
| --- | --- |
| UAUGUCC | -0.785 |
| GAGGAUG | 2.57 |
| GCUUCCG | -0.799 |
| ACGAUAC | -0.413 |
| GGGUGAU | 3.16 |
| UCGGCUA | -0.537 |
| AAACUUU | -0.752 |
| GCACGCG | -0.0598 |
| UCGGGUG | 1.96 |
| UGAGGCA | 1.31 |
| AGAAGGU | 3.67 |
| CGAAGGU | 1.34 |
| GAUUGGC | 0.927 |
| UGGAGGG | 4.26 |
| UAUCUAC | -0.548 |
| CAAAGGA | 1.34 |
| GGUGGUC | 2.11 |
| AUAUAAU | -0.366 |
| ACUUCUU | -0.952 |
| GCGGCUA | 0.21 |
| AACCGUG | -0.00148 |
| AAGGUAA | 3.65 |
| AAGGAAU | 2.34 |
| UGCACAU | -0.362 |
| GUAAAGU | 0.396 |

| Sequence | RNAcompete 7-mer binding Z-score |
| --- | --- |
| GUAGGGG | 4.66 |
| CUGGGAG | 1.4 |
| GUGACGA | 0.68 |
| UGGUGGC | 1.72 |
| CGGUGGG | 3.18 |
| UGGGUAU | 2.2 |
| UAAGGUU | 1.74 |
| UCACCAA | -0.65 |
| ACAAUCG | -0.173 |
| CGGAGGU | 2.46 |
| UGGCGGG | 3.19 |
| GGGGAGU | 2.86 |
| GCGCUGU | -0.191 |
| GGGUAGU | 3.17 |
| AAGGAGA | 3.18 |
| GGGUAAC | 2.47 |
| GCUCGUU | -0.577 |
| AUUGUGA | 0.108 |
| GGACAGA | 1.44 |
| AGACAGG | 1.72 |
| CGUGGGG | 3.57 |
